# The full list was thinned out, with hits kept by preference.
# NPSR antagonist = blocks cAMP signaling of the human neuropeptide S receptor; CHO-NPSR cells, cAMP TR-FRET, antagonist mode; Potency, µM (doses to about 38.3 µM), for the others: at the top dose activity change, negative = inhibition, most hits filed as inhibitors; 1% of 220,000 active; also: potency is read from the fitted curve at half-maximal effect; nearly all actives have a fitted effect of over 50% in size
# Target sequence (Q6W5P4 whole entry, looked up): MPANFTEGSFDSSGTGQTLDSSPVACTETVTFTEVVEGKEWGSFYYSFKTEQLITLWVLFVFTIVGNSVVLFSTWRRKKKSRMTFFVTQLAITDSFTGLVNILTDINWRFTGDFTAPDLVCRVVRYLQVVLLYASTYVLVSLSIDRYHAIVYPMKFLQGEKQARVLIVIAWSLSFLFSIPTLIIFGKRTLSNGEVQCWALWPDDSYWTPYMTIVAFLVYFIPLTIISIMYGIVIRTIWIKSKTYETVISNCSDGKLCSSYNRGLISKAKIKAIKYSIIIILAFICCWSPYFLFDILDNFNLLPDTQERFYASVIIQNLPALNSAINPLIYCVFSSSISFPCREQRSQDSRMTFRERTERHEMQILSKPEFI
# IMPase cell inh = membrane-permeable compound that blocks inositol monophosphatase; P97697; CHO-M1 cells, IP1 accumulation, HTRF TR-FRET ratio; inhibition (IP1 accumulation), % at 46.1 µM; 120,000 tested, under 10 active; active = well fitted curve in the direction sought with a large enough effect in the signal ratio, not every such curve was filed as active; inconclusive = small, poorly fitted or top-dose-only effect, or a change in a side signal; inactive = no such curve, though single readings can be large or run the other way; the % refers to the signal ratio;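 also: cells stimulated with carbachol in lithium chloride buffer; plate controls were DMSO basal wells for no effect and reference inhibitor wells for full effect; higher means more IMPase inhibition seen as more IP1 and lower FRET ratio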
# Target sequence (P97697 whole entry, looked up): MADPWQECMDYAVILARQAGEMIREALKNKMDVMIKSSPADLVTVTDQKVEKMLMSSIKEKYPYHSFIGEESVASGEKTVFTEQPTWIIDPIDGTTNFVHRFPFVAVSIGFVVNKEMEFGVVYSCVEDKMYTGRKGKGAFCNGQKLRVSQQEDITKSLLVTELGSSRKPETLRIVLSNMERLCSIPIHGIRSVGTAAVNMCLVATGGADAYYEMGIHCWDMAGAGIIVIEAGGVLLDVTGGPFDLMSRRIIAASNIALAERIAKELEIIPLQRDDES
#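 Seeded CHO-M1 cells were dosed with compound at up to 46 uM, stimulated with carbachol for 30 min, then lysed in IP-One detection reagents. Higher IP1 lowers the TR-FRET signal.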
# IMPase Li inh = membrane-permeable IMPase blocker, potentiated with lithium; CHO-M1 cells, IP1 TR-FRET (IP-One), carbachol + lithium; Potency, µM (top dose mostly 59.4 µM), for the others: top-dose activity, negative = IMPase inhibition, usual class: inhibitors; 0.35% of 210,000 active; AID 1457;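 also: IP1 builds up when IMPase is blocked and the TR-FRET signal falls; potency is read from the fitted curve at half-maximal effect; plate controls were basal vehicle for no effect and high inhibitor control for full effect; nearly all actives have a fitted effect of over 50% in size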
#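 Concentration–response in CHO-M1 cells, lithium-potentiated; 30 min at 37C. IP1 detected by competitive TR-FRET after 10 min lysis at RT. Hill-fitted AC50.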
# Active calls of the source: *; ? = inconclusive; . = not tested or not shown; ! = not active in a repeat; [ ] = remark or other dose. Unless noted, calls follow the shape of the dose curve; as a rule, active = well fitted curve in the direction sought with a large enough effect; inconclusive = small, poorly fitted or top-dose-only effect, or another doubt; inactive = no such curve, though single readings can be large; an effect the other way counts as inactive or inconclusive. Unless noted, % is scaled to controls: 0 for no effect and ±100 for the full control effect.
SMILES,NPSR antagonist,IMPase cell inh,IMPase Li inh
O=C(O)C[C@@H]1C(=O)O[C@@H]2C(COC(=O)c3cc(O)c(O)c(O)c3)O[C@@H](OC(=O)c3cc(O)c(O)c(O)c3)[C@@H](OC(=O)c3cc(O)c(O)c4c3[C@H]1[C@H](O)C(=O)O4)[C@H]2OC(=O)c1cc(O)c(O)c(O)c1 (some centres undefined),-20.2%,.,.
CCCCCn1c(Sc2ncccn2)nc2c1c(=O)[nH]c(=O)n2C,-1.0%[46.1 µM],-5.9,10.0%
Cc1ccc(NC(=S)N(Cc2ccc(Br)cc2)Cc2ccc(C(=O)O)cc2)cc1C,-51.6%,.,16.3%
O=C(COc1ccc(Cl)cc1)NCc1nnc(SCC(=O)Nc2ccccc2)o1,-13.1%[46.1 µM],16.3,13.9%[38.3 µM]
Cc1ccc(S(=O)(=O)N(Cc2cc3cc4c(cc3[nH]c2=O)OCCO4)CC2CCCO2)cc1 (centres undefined),?,-9.3,7.08µM*
O=C(Nc1ccc(-c2csc(Nc3cccc(C(F)(F)F)c3)n2)cc1)c1ccccc1,-39.9%,.,.
COc1nc(-c2ccccc2)ccc1-c1noc(-c2ccc(F)cc2)n1,-16.3%[46.1 µM],2.2,8.91µM*
O=[N+]([O-])c1ccc(-c2n(-c3ccccn3)c3ccccc3[n+]2-c2ccccn2)cc1,-11.3%,.,.
Cc1cccc2c1Oc1ccccc1[C@@H]2NC(=O)c1ccc([N+](=O)[O-])cc1,.,.,3.9%
O=C(CN(c1cc(C(F)(F)F)ccc1Cl)S(=O)(=O)c1ccccc1)NCCc1ccccc1,.,10.1,.
Cc1ccc(-c2nnc(Nc3ccc(Br)cc3)c3ccccc23)cc1S(=O)(=O)NCc1nc2ccccc2[nH]1,.,-13.3,.
Nc1cc2nsnc2cc1Br,2.51µM*,?,?
CC1=C(/C=C/C(C)=C/C=C/C(C)=C/C=O)C(C)(C)CCC1,.,.,-1.6%
COc1cccc(Cn2c(=O)c(-c3cn(C)c4ccccc34)nc3cncnc32)c1,.,.,0.3%
Nc1cc(=O)[nH]c(SCc2nc3ccccc3n2Cc2ccccc2)n1,-14.0%[46.1 µM],3.7,-5.6%[38.3 µM]
N=C1C(c2ccccc2)=C(O)CN1c1cccc(O)c1,-4.9%,.,-1.2%
C#C[C@H](N)CCC(=O)O,.,2.2,.
Cc1ccc(Nc2nc(OC(C(F)(F)F)C(F)(F)F)nc(N3CCOCC3)n2)cc1,?,6.1,18.5%[38.3 µM]
Cc1ccc(S(=O)(=O)Nc2ccc(O)c(Sc3ncn[nH]3)c2)cc1,-0.2%,.,-1.7%
CCOC(=O)c1cc(-c2cc3ccccc3o2)n[nH]1,-5.8%[46.1 µM],-1.5,14.0%[38.3 µM]
CCOC(=O)C1CCN(C(=O)Nc2ccc3nc(-c4ccco4)c(-c4ccco4)nc3c2)CC1,-21.4%[46.1 µM],0.3[1.84 µM],53.5%[38.3 µM]
Cc1ccccc1C(=N)c1ccccc1Cc1cccc2ccccc12,.,.,0.4%
Cc1ccc(-n2ncc3c(N4CCCC4)ncnc32)c(C)c1,-25.8%[46.1 µM],3.5,10.9%[38.3 µM]
O=S(=O)(O)c1cc(N=Nc2cccc3ccccc23)c(O)c2ncccc12,.,.,-3.4%
COc1ccc(CCn2c(SCC(=O)Nc3cc(C)on3)nc3ccsc3c2=O)cc1OC,-1.8%[46.1 µM],?,11.2µM*
SMILES,NPSR antagonist,IMPase cell inh,IMPase Li inh
O=C(c1ccccc1)c1coc2c1C(=O)c1ccccc1C2=O,?,.,17.1%
CN(C)CCOC(=O)[C@@H](c1ccccc1)C1(O)CCCC1,.,21.1[20.6 µM],18.6%
CN(C)C(=O)n1nnnc1Cc1ccc(-c2ccccc2)cc1,.,.,12.4%
COc1ccc(-c2nc(N3CCCCCC3)sc2C(=O)c2ccccc2)cc1,5.01µM*,-6.2,3.3%[38.3 µM]
COc1ccccc1Cn1c(=O)c2ccccc2n2c(SCC(=O)N3CCCCC3)nnc12,-11.0%,?,10µM*
CCCSc1nc(SCC(=O)NCc2ccccc2)c2c3c(sc2n1)COC(C)(C)C3,-7.0%[46.1 µM],1.6,10µM*
O=C1C=C(Nc2ccccc2)C(=O)c2ccccc21,56.8%,.,.
N#Cc1c(Sc2ncc(C(F)(F)F)cc2Cl)nsc1C/C=N\OCc1c(F)cccc1Cl,10µM*,-0.6,21.3%[38.3 µM]
Cc1ccccc1CS(=O)(=O)c1nnc([C@H](Cc2ccccc2)NC(=O)OC(C)(C)C)o1,10µM*,21.1,17.7%[38.3 µM]
CN(C)c1ncc2nc(-c3cccs3)c(=O)n(C3CC3)c2n1,.,.,6.6%
O=C1c2ccccc2C(=O)c2c1oc(C(F)(F)F)c2C(=O)c1ccccc1,5.01µM*,4.6,23.1%[38.3 µM]
NC1=CC(=O)c2cccc3cccc1c23,-25.8%[46.1 µM],?,12.6µM*
Cc1ccc(-c2nc3sc(C(N)=O)c(N)c3c3c2CCCC3)cc1,-13.3%,.,11.2µM*
CCOC(=O)C1CCN(c2cc3c(cc2NC(=O)c2ccc(OC)c(OC)c2)n(C)c(=O)n3C)CC1,.,3.0,.
N[C@@H](Cc1cccnn1)C(=O)O,.,.,-11.4%
Cc1ccc(-n2c(C)nc3c(cnn3-c3ccccc3Cl)c2=O)cc1C,-16.4%[46.1 µM],1.0,11.3%[38.3 µM]
CCN1CCN(c2ccc(NC(=O)c3ccc([N+](=O)[O-])o3)cc2Cl)CC1,-14.1%,.,20.3%
O=C(COc1ccccc1[N+](=O)[O-])Nc1ccc(NC(=O)c2cc3ccccc3o2)cc1,29.1%,.,2.9%
CCn1c(SCC(=O)N/N=C/c2ccccc2OCC(=O)O)nnc1-c1ccc(C)cc1,56.7%,.,.
COc1cc2c(cc1NC(=O)CN1CCN(S(=O)(=O)c3ccccc3F)CC1)oc1ccccc12,-28.7%[46.1 µM],-1.3,5.62µM*
COC(=O)[C@](C)(N)Cc1ccc(O)cc1,.,2.9,.
CN1[C@@H](c2ccccc2)CC(=NO)C[C@H]1c1ccccc1,.,.,0.9%
Cc1cc2nc3[nH]c4c(Cl)cc(Cl)cc4c3nc2cc1C,.,.,-2.8%
CC(C)(C)c1ccc(Oc2nc3ccccn3c(=O)c2/C=C(\C#N)c2nc3ccccc3[nH]2)cc1,.,-11.1,.
CN1CCN(c2ccncc2S(=O)(=O)N2CCN(C)CC2)CC1,.,.,-0.1%
SMILES,NPSR antagonist,IMPase cell inh,IMPase Li inh
CCOc1cc(/C=N/NC(N)=O)cc(Br)c1OCC(=O)Nc1ccccc1C,-15.8%[46.1 µM],-6.2,9.3%[38.3 µM]
Cc1cc(C)n(-c2nnc(NC34CC5CC(CC(C5)C3)C4)nn2)n1,-31.6%,.,0.9%
CC1=C/C(=N\OS(=O)(=O)c2ccccc2)C(C)=CC1=O,2.51µM*,21.0,67.1%[38.3 µM]
O=C(NNc1ccc(C(F)(F)F)cc1[N+](=O)[O-])c1ccc(NS(=O)(=O)c2ccc(F)cc2)cc1,10µM*,.,51.0%
COc1cc2c(cc1O)[C@@H](c1cc(O)c(O)c(OC)c1)[C@@](O)(C(=O)O)[C@@H](CO)[C@@H]2O,.,.,-2.8%
COCCn1c(=O)c(-c2cccs2)nc2cnc(OC)nc21,.,.,-17.0%
O=C(CNC(=S)NC(=O)c1ccc(Cl)cc1)c1ccccc1,-4.2%,.,10µM*
N#Cc1c(N2CCCC(O)C2)nc(N)c2c(N)nc3c(c12)CC(=O)N3C12CC3CC(CC(C3)C1)C2 (centres undefined),?,-5.3,-6.0%[38.3 µM]
COc1ccc(-c2cn3c(C)c(C(=O)Nc4cc(NC(C)=O)ccc4OC)sc3n2)cc1,?,?,4.47µM*
O=C(O)CCN1C(=O)/C(=C\c2ccc(-c3nc4ccccc4s3)o2)SC1=S,12.6µM*,0.9,23.5%[38.3 µM]
CN(Cc1ccno1)Cc1cn(Cc2ccccc2)nc1-c1ccc2c(c1)OCO2,39.5%,.,8.2%
